Source: PubChem BioAssay (National Center for Advancing Translational Sciences (NCATS))
Only some compounds are listed: those with a hit (about 4.8% of all), similar ones and a draw of the others.
HepG2 tox: kills HepG2 cells in TGF-b inhibitor counter-screen | AID 588856 | actives 0.76% (n = 410,000) | HepG2 CAGA-GFP viability, ATP luminescence, 18 h | Potency, µM (top dose mostly 46.1 µM), inactives show at the highest dose activity change, negative = cytotoxicity, usual class: cytotoxic; also: potency is read from the fitted curve at half-maximal effect
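CellTiter-Glo luminescence gave cytotoxicity after 18 hours at 37 degrees C. The cells were HepG2 CAGA-GFP in 1% FBS DMEM, stimulated with 500 pg/mL TGF-beta after compound addition. %Activity was normalised to no-cell wells (complete cell-killing) and DMSO (no toxicity), and curves were fitted and classified.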
TGFb inhibitor: blocks TGF-b signaling. HepG2 CAGA-GFP TGF-b/SMAD3 reporter, GFP fluorescence, 18 h; TGF-beta stimulated, 500 pg/mL final. Potency, µM (doses to about 46.1 µM), without a hit: top-dose activity, negative = inhibition, actives largely listed as inhibitors. actives 1.2% (n = 410,000). AID 588855; also: potency is read from the fitted curve at half-maximal effect; % is scaled to controls: 0 for no effect and ±100 for the full control effect; nearly all actives have a fitted effect of over 65% in size
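HEPG2 CAGA-GFP reporter cells (1000/well, DMEM with 1% FBS) received compounds, then recombinant TGF-beta at 500 pg/mL final for 18 hours at 37 degrees C. Per-cell GFP summed per well was normalised to unstimulated and stimulated DMSO controls before curve fitting.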
ATXN2 expr inh: reduces ATXN2 reporter expression in HEK-293 cells. HEK-293 ATXN2-luciferase reporter, luminescence, 24 h. Potency, µM (top dose mostly 57 µM), without a hit: at the top dose activity change, negative = inhibition, most hits filed as inhibitors. actives 0.72% (n = 360,000). AID 1745845; also: potency is read from the fitted curve at half-maximal effect; % is scaled to controls: 0 for no effect and ±100 for the full control effect; nearly all actives have a fitted effect of over 55% in size
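qHTS (up to 57 uM final) was run with 24 h compound exposure of reporter cells at 37 °C. Each well was multiplexed: SteadyGlo luminescence measured ATXN2-luciferase expression after a fluorogenic Gly-Phe-AFC viability readout (25 uM final).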
DRD3 agonist: activates the human D3 dopamine receptor. P35462. D3R DiscoveRx beta-arrestin cells, luminescence, 90 min. max activation, %. actives 0.58% (n = 410,000). AID 652048; in the data active = max activation above about 30%; also: 0% is about no effect
Target sequence (P35462 whole entry, looked up): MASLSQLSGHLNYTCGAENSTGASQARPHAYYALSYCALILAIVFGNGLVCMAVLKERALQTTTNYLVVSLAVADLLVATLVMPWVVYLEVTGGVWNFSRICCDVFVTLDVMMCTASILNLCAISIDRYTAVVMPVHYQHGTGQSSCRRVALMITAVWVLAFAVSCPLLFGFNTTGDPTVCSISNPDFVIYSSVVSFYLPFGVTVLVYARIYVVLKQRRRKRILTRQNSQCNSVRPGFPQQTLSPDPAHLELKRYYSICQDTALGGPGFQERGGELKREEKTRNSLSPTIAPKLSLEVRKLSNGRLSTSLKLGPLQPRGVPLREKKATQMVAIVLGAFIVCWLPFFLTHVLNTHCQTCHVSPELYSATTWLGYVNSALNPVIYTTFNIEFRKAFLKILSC
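Agonist-mode cell screen: cells plated at 1500/well and incubated overnight at 37 °C, then exposed to library compounds for 90 min at 37 °C. Detection reagent was added for 30–60 min at room temperature, and luminescence was read.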
DRD3 antagonist: D3 dopamine receptor (human) antagonism | P35462 | D3R cells, DiscoveRx beta-arrestin luminescence, antagonist mode; active compounds read low | max response, negative = inhibition, % | actives 2.5% (n = 360,000) | AID 652054; in the data active = max response below about -50%; inconclusive = no clear call, values can overlap the other calls; also: % is scaled to controls: 0 for no effect and ±100 for the full control effect
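Cells plated overnight at 1500 cells/well, then exposed to library compounds with dopamine controls for 90 minutes at 37 degrees C. DiscoveRx reagent added for 30–60 minutes at room temperature; luminescence read, quantitative HTS format.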
ATXN viability: viability counter-screen for ATXN expression inhibitors; S2 cells (HEK-293 line with an ATXN2-luciferase reporter) viability, CellTiter-Fluor protease fluorescence, 24 h; Potency, µM (titrated, usually from 56.7 µM), most hits filed as cytotoxic; actives 0.49% (n = 400,000); also: potency is read from the fitted curve at half-maximal effect; nearly all actives have a fitted effect of over 40% in size
* = called active by the depositor; i = inactive; u = inconclusive; x = no result shown. Unless noted, calls follow the shape of the dose curve; as a rule, active = well fitted curve in the direction sought with a large enough effect; inconclusive = small, poorly fitted or top-dose-only effect, or another doubt; inactive = no such curve, though single readings can be large; an effect the other way counts as inactive or inconclusive.

SMILES	HepG2 tox	TGFb inhibitor	ATXN2 expr inh	DRD3 agonist	DRD3 antagonist	ATXN viability
CCc1ccc(C2c3c(-c4cc(C)ccc4O)n[nH]c3C(=O)N2CCO)cc1 (stereo not given)	-20%	-12%	-18%	7	x	u
Cc1ccc(Nc2ncnc3c2nnn3Cc2ccccc2)cc1	-1%	6%	5%	30*	5	i
CCC(C(=O)Nc1cc(C)ccc1OC)n1nnc(C(=O)OC)c1C(=O)OC (stereo not given)	-2%	-19%	-1%	-5	x	i
Brc1cccc(OCCCN2CCCCCC2)c1	-17%	6%	-31%	-17	-74*	i
Nc1nc(NC(=O)c2ccccc2)nn1-c1ccccc1	3%	25%	x	-1	28	i
COc1ccc(C(=O)N/N=C/c2ccccc2OC(=O)c2ccccc2)cc1	-67%	u	-33%	-10	-23	u
COc1ccccc1N1CCN(CCCCOc2ccc(C)cc2C)CC1	-16%	-21%	-19%	-11	-86*	i
CC1=CC(C)(C)N2C(=O)C3(C(C#N)=C(N)Oc4cc(O)ccc43)c3c(C)c(C)cc1c32 (stereo not given)	-107%	u	u	-21	u	13µM*
CCn1nnnc1SCC(=O)NNC(=O)C1CCCCC1	-3%	-17%	-4%	-3	-80*	i
Cc1ccc(OCCSc2nc3ccccc3n2CCC(=O)O)c(C(C)C)c1	-28%	1%	x	-4	-52*	i
Cc1ccc(-n2ccn(CC(=O)c3ccc(F)cc3)c(=O)c2=O)cc1C	-13%	-18%	x	-2	x	x
CCCN1CCC(N(CCc2ccccc2)Cc2ccccc2)CC1	-19%	-9%	x	-5	-97*	i
Cc1ccc(Cn2c(CN3CCC(C(=O)NCc4cccnc4)CC3)cc3ccccc32)cc1	11µM*	u	u	-1	x	x
CC(CCc1ccccc1)NCC#N (stereo not given)	-1%	1%	3%	32*	-6	i
NNc1nc(N)c2c(n1)-c1ccccc1CC21CCCC1	-21%	-23%	u	-22	-52*	i
Cc1cnc(-n2ncc(C(=O)N(C)CC3COCCO3)c2C2CC2)nc1-c1cccs1 (stereo not given)	x	x	x	x	x	i
Cn1c(CCN2CCN(c3ccccn3)CC2)nc2cc(NC(=O)COc3ccccc3)ccc21	-18%	u	x	44*	-13	u
CC1(C(=O)O)CCC(C(=O)Nc2ccccc2O)C1(C)C (stereo not given)	-4%	24%	0%	-5	-10	i
O=C1c2ccc3c4c(ccc(c24)C(=O)N1NC(=O)C(F)(F)F)CC3	5%	1%	-6%	2	1	i
O=[N+]([O-])c1cc(Cl)c2cccnc2c1O	-26%	u	u	13	1	u
Cc1ccc(NC(=O)C2=C(O)c3sccc3N(C)S2(=O)=O)cc1	4%	-26%	13%	0	u	i
COCCNC(=O)c1c(NC(=O)Cc2coc3cc(C)ccc23)sc2c1CCCC2	-1%	-2%	-9%	8	x	i
CC(=O)c1c(C)oc2ccc(OCc3ccccc3)cc12	-28%	-2%	9%	-3	-3	i
O=C(/C=C/c1cccc([N+](=O)[O-])c1)c1ccc2c(c1)OCCO2	-31%	u	-5%	-9	-8	i
C=CCC[C@H](Cc1ccc(F)cc1)C(=O)OC[C@@H](NC(=O)[C@@H](CC=C)CC(=O)N(CCO)Cc1ccccc1)C(C)(C)C	-6%	u	u	-7	-12	20µM*
SMILES	HepG2 tox	TGFb inhibitor	ATXN2 expr inh	DRD3 agonist	DRD3 antagonist	ATXN viability
COC(=O)[C@@]1(Cc2ccccc2)[C@H]2C(=O)N(Cc3ccccc3)C(=O)[C@H]2[C@H]2CN=C(SCc3ccccc3)N21	-30%	u	-4%	1	15	i
CCCCCCCCCC[n+]1ccc(/C=C/c2c(C)[nH]c3ccccc23)c2ccccc21	3.2µM*	2.5µM*	x	x	x	x
Cc1ccc(C2(C)NC(=O)N(CC(=O)N3CCN(S(=O)(=O)c4ccc(Cl)s4)CC3)C2=O)cc1 (stereo not given)	-13%	u	-14%	0	1	i
Clc1ccc(OCCCNCc2ccccc2)c(Br)c1	-105%	u	u	-21	-79*	x
CN(Cc1ccccc1)CC(O)COc1ccc(CNCc2ccc(Cl)s2)cc1 (stereo not given)	-59%	13µM*	u	-2	u	u
CCCS(=O)(=O)N1CCC(C(=O)NCCOC)CC1	-16%	15%	-8%	-19	x	i
COc1ccccc1CNS(=O)(=O)c1ccc2c(c1)CC(C)N2C(=O)C1CC1 (stereo not given)	-73%	u	x	7	25	u
Cc1cccc(CN2CCN(CC(=O)O)C2=O)c1	3%	5%	8%	-1	-109*	i
CCCCN(CC)CCNC(=O)c1cc2c(=O)n(C)c3ccccc3c2n1C	-27%	-2%	u	-17	-73*	u
COc1ccc(CNC(=O)[C@@H]2CC=C[C@@H]3CCN(Cc4ccc(OC)c(OC)c4)C(=O)[C@@H]32)cc1	-41%	3%	x	x	x	x
COc1ccc(S(=O)(=O)Nc2cc(C)cc(C)n2)c2ccccc12	-5%	0%	-1%	4	2	i
COc1cc(C2=Nc3ccc(Br)cc3C(c3ccccc3)N2CC(=O)NN)cc(OC)c1OC (stereo not given)	-40%	0%	3%	-14	-51*	i
O=C(C#Cc1ccccc1)c1ccco1	11µM*	3.2µM*	u	-27	-100*	u
COc1cc(/C=C/c2ccc3c([N+](=O)[O-])cccc3n2)ccc1OCC(=O)O	-8%	-13%	x	1	-8	i
Cc1[nH]c2ccccc2c1/C=C/c1c(C)[nH]c2ccccc12	-48%	6.3µM*	x	x	x	x
CC(C)(C)c1ccc(C(=O)NC2(C(F)(F)F)NC(=O)N(CCc3ccccc3)C2=O)cc1 (stereo not given)	20µM*	10µM*	u	-9	x	u
CC(C)(C)n1ncc2c(=O)n(Cc3ccc(SC(F)(F)F)cc3)cnc21	-32%	16µM*	x	x	x	x
Cc1oc(-c2ccccc2NC(=O)c2ccccn2)nc1CNC(=O)c1cccc(C#CC(C)(C)O)c1	x	x	x	x	x	i
CCN(CC)/[N+]([O-])=N/OCOC(=O)C(C)c1ccc(CC(C)C)cc1 (stereo not given)	-9%	-12%	x	x	x	x
Cc1cc(C)n2nc(C(=O)NCC3Cc4cccc(-c5ccc(S(C)(=O)=O)cc5)c4O3)cc2n1 (stereo not given)	x	x	x	x	x	i
